Screening results (PubChem)
HP1b binding inh = blocks HP1-beta chromodomain binding to methylated histone tails. P83916. AlphaScreen HP1-beta / biotin-H3K9me3 peptide binding. Potency, µM (highest dose often 114 µM), inactives show at the highest dose activity change, negative = inhibition, actives largely listed as inhibitors. 390,000 compounds, 0.56% hits; also: nearly all actives have a fitted effect of over 70% in size
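Compound inhibition of the preformed complex between 50 nM HP1-beta and 50 nM biotinylated H3K9me3 peptide was read by AlphaScreen. Buffer was PBS pH 7.4 with 0.01% Tween-20. Incubations ran 30 min at room temperature, with 10 ug/mL donor/acceptor beads.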
BAZ2B inh = BAZ2B (human) inhibition | Q9UIF8 | AlphaScreen BAZ2B-H3K14Ac peptide displacement | Potency, µM (top dose mostly 114 µM), for inactives: at the top dose activity change, negative = inhibition, hits mostly inhibitors | 360,000 compounds, 4.4% hits | AID 504333; also: % is scaled to controls: 0 for no effect and ±100 for the full control effect; nearly all actives have a fitted effect of over 60% in size
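BAZ2B 50 nM plus b-H3(5-23)K14Ac 50 nM, PBS pH 7.4/0.01% Tween-20, 30 min RT; compound added (max 110 uM), 30 min RT; streptavidin donor/Ni-chelate acceptor beads 10 ug/mL final, 20 min dark; AlphaScreen read.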
JMJD2A Tudor inh = inhibitors of human JMJD2A Tudor domain; AID 504339; Potency, µM (series often up to 114 µM), without a hit: at the highest dose activity change, negative = inhibition, hits mostly inhibitors; AlphaScreen JMJD2A-Tudor / H3K4me3 peptide binding; 390,000 compounds, 4.4% hits; O75164; also: % is scaled to controls: 0 for no effect and ±100 for the full control effect; nearly all actives have a fitted effect of over 50% in size
Sfp inh = Sfp phosphopantetheinyl transferase inhibition | Q9F4F7 | Biochemical Sfp PPTase activity, qHTS | Potency, µM, for inactives: largest response in the series, negative = inhibition, actives largely listed as inhibitors | 310,000 compounds, 3.5% hits | AID 1490;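 also: the enzyme is Sfp with the accession as filed and its product quenches rhodamine fluorescence; 0% = enzyme reaction without inhibitor and -100% = no enzyme wells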
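Step 1, compound plus 15 nM Sfp-PPTase, 15 min, room temperature. Step 2, add rhodamine-CoA (5 uM) and BHQ-2-YbbR (12.5 uM). Step 3, read 525/598 nm fluorescence at 0 and 30 min.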
L3MBTL1 inh = blocks human L3MBTL1; Q9Y468; AlphaScreen L3MBTL1–H3K9me1 peptide binding; Potency, µM (doses to about 57.1 µM), without a hit: at the highest dose activity, negative = inhibition, usual class: inhibitors; 230,000 compounds, 0.66% hits; AID 485360; also: % is scaled to controls: 0 for no effect and ±100 for the full control effect; nearly all actives have a fitted effect of over 60% in size
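AlphaScreen assay: L3MBTL1 (50 nM final) was preincubated 30 min at room temperature with biotinylated H3(1-15)K9me1 peptide (75 nM final), then 30 min with library compounds; streptavidin donor and nickel chelate acceptor beads (10 ug/mL final) added, 30 min dark.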
G9a inh = G9a (human) methyltransferase inhibition | Q96KQ7 | G9a H3K9 monomethylation, AlphaScreen, 2 h | Potency, µM (top dose mostly 102 µM), without a hit: at the top dose activity, negative = inhibition, most hits filed as inhibitors | 350,000 compounds, 8.8% hits | AID 504332; also: % is scaled to controls: 0 for no effect and ±100 for the full control effect; nearly all actives have a fitted effect of over 75% in size
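AlphaScreen read-out: biotin-H3K9 peptide (500 nM) methylation by 20 nM enzyme with 20 uM SAM, 2 h at room temperature after 15 min compound preincubation; anti-monomethyl H3K9 antibody plus donor/acceptor beads, 10 min dark.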
Active calls of the source: *; ? = inconclusive; / = no result given; [ ] = another dose, or the depositor's remark. The list is not random: actives were taken first. Their share in the collection is about 12%. Calls follow the shape of the dose curve; as a rule, active = well fitted curve in the direction sought with a large enough effect; inconclusive = small, poorly fitted or top-dose-only effect, or another doubt; inactive = no such curve, though single readings can be large; an effect the other way counts as inactive or inconclusive. Potency is read from the fitted curve at half-maximal effect.

SMILES	HP1b binding inh	BAZ2B inh	JMJD2A Tudor inh	Sfp inh	L3MBTL1 inh	G9a inh
Cc1o[nH]c(=O)c1CC[C@H](N)C(=O)O	/	/	/	79µM*	/	/
COC(=O)CN1C(=O)C(C)(C)c2cc(S(=O)(=O)NCc3ccc(Cl)cc3)ccc21	27%[57 µM]	1%	-6%	/	/	3%[59 µM]
Cc1ccc(C2CC(=O)N3CN(c4ccc(Br)cc4)CSC3=C2C#N)o1 (configuration not stated)	-6%	56µM*	22µM*	1.3µM*	/	?
CN1CCc2c(sc(NC(=O)CS(=O)(=O)c3ccc(F)cc3)c2C(N)=O)C1	24%	0%	-5%	/	?	50µM*
CC(C)=CCn1cnc2c1c(=O)n(C)c(=O)n2C	/	/	/	-1%	/	/
Cc1cccc(N2CCc3c2nc2ccc(Br)cc2c3N)c1	29%	-36%	-30%	13µM*	3%	?
COc1ccc2[nH]c(C)c(CCN(Cc3cccs3)C(=S)Nc3cccc(F)c3)c2c1	-19%	?	?	40µM*	-3%	?
Cn1c(-c2ccccc2)cnc1NCc1cc(Cl)ccc1O	?	56µM*	35µM*	-18%	-6%	/
O/N=C1/CCCCC1c1ccccn1 (configuration not stated)	23%	50µM*	32µM*	-24%	-10%	?
Cc1ccnc(NC(=S)NC(=O)/C=C/c2ccco2)c1	30%	?	-27%	-15%	/	?
O=C(COc1ccc(F)cc1)Nc1nc(-c2ccccn2)cs1	1%	?	79µM*	/	-8%	45µM*
Cc1nnc(SCC2=C(C(=O)O)N3C(=O)C(NC(=O)c4cccc(F)c4F)C3SC2)s1 (configuration not stated)	11%	?	-22%	56µM*	/	?
Cc1ccccc1OCC(=O)NCC(=O)OCC(=O)c1ccc(-c2ccccc2)cc1	10%[57 µM]	/	-1%[57.1 µM]	/	/	/
CCSC(=Nc1ccccc1)C1=C(O)COC1=O	38%	?	-34%	11%	3%	35µM*
Oc1ccccc1CN1CCN(C(O)(c2ccccc2)c2ccccc2)CC1	2%	50µM*	-17%	-8%	-10%	35µM*
CCN(CC)S(=O)(=O)c1cccc(C(=O)NC2=NCCS2)c1	14%	-2%	-16%	22%	-2%	50µM*
Cc1ccc(C)c(NC(=O)Cn2c(SCC(=O)NCc3ccccc3)nc3ccccc32)c1	3%	-9%	-25%	/	/	-9%[59 µM]
Cn1cccc1C(=O)NCCc1ccc(Cl)cc1	-4%	-34%	?	24%	/	?
COc1ccc(-c2nc(CN3CCN(C(=O)c4ccco4)CC3)c(C)o2)cc1OC	19%	14%[57.1 µM]	-19%	6%	/	56µM*
Cc1ccc(C)n1N1C(=O)/C(=C\c2ccc(Cl)cc2)SC1=S	-68%	2.8µM*	40µM*	-14%	-29%	?
CCSC(=O)N=Nc1ccc(O)cc1	?	/	56µM*	/	/	/
CCCC(=O)NC(c1ccc(C(C)C)cc1)c1ccc2cccnc2c1O (configuration not stated)	53%	-23%	-20%	8%	2%	76%
COc1cccc(N2CC(NC(=O)c3cccs3)CC2=O)c1 (configuration not stated)	-9%	-23%	3%	/	/	2%[59 µM]
COCCN1C(=O)N[C@@H](CCc2ccccc2)C(C(=O)OC)=C1C	/	/	/	-6%	/	/
Cc1ccccc1N(CC(=O)N1CCc2ccccc2C1)S(C)(=O)=O	39%	9%	-2%	2%	-2%	12%
COc1ccc(N2CCN(C(=O)COC(=O)CNC(=O)c3ccc(C)cc3)CC2)cc1	6%	0%	-16%	/	-3%	40µM*
COc1ccc(NC(=S)NCc2ccc3c(c2)cc(C)n3C)cc1	?	45µM*	50µM*	4%	?	40µM*
Cc1csc(NC(=O)c2cnccn2)n1	-2%	?	7.9µM*	-13%	36%	3.5µM*
CC(C)N(C(=O)[C@H]1C[C@H](CC(=O)NCc2ccco2)C(=O)N2CCc3c([nH]c4cc(-c5ccco5)ccc34)[C@]12C)C(C)C	?	/	56µM*	/	?	/
